Bioassay records: PubChem, National Center for Advancing Translational Sciences (NCATS)
BAZ2B block: blocks human BAZ2B. Potency, µM (top dose mostly 114 µM), most hits filed as inhibitors. AID 504333. Q9UIF8. AlphaScreen BAZ2B-H3K14Ac peptide displacement. 360,000 tested, 4.4% active; further: nearly all actives have a fitted effect of over 60% in size
Target sequence (Q9UIF8 whole entry, looked up): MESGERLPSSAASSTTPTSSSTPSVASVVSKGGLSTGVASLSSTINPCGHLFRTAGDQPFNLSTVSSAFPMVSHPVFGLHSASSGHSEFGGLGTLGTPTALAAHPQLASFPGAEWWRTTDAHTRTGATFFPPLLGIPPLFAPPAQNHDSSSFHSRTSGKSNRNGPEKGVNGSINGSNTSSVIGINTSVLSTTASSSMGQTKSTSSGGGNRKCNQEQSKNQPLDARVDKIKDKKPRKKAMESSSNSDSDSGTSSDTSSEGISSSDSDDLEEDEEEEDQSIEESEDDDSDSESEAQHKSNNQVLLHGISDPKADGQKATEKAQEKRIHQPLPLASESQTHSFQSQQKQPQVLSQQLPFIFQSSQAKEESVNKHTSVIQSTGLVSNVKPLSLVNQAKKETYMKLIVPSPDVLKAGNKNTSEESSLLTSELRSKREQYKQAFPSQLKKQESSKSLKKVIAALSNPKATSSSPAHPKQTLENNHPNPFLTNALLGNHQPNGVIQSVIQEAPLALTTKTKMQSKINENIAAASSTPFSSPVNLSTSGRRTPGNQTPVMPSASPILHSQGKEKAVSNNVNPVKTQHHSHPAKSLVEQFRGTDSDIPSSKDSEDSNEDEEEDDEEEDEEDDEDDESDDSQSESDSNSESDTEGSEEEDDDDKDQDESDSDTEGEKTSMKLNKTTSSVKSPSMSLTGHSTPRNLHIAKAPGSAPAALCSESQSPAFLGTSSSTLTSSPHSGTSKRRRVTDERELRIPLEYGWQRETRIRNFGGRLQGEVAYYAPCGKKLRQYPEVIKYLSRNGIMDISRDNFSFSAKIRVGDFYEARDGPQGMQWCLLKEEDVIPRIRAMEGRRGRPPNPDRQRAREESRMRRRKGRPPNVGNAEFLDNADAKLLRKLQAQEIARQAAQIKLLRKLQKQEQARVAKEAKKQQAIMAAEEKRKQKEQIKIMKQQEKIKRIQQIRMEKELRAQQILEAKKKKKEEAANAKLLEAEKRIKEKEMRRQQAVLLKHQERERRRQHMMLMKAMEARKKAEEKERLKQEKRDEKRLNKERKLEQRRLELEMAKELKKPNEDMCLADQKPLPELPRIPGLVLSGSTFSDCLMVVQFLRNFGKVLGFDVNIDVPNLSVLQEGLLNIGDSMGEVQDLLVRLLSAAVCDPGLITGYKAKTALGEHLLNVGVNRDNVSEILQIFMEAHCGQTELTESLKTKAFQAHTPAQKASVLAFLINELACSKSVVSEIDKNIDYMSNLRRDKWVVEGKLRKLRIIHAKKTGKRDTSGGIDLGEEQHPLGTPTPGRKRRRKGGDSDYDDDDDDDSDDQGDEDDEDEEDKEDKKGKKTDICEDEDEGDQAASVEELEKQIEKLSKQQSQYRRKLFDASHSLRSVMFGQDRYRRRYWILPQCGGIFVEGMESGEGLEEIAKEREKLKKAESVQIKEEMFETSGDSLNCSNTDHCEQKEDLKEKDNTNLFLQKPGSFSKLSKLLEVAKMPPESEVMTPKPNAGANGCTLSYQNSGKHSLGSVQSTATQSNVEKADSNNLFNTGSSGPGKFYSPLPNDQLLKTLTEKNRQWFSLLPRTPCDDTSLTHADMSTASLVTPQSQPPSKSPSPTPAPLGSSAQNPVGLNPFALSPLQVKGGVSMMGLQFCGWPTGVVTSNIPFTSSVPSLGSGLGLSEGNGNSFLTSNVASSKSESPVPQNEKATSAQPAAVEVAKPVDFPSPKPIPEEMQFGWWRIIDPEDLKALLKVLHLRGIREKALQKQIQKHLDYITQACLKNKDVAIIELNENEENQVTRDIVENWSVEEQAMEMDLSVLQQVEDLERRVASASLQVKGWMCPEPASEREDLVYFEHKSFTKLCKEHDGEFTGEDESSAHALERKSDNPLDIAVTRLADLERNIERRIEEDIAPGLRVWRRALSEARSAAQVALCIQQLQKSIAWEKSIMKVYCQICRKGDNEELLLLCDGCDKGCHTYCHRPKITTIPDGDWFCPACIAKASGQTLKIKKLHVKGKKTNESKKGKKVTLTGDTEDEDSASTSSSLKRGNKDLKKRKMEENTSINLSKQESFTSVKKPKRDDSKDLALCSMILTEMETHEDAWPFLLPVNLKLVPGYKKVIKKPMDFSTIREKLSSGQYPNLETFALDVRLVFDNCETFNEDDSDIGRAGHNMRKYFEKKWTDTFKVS
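AlphaScreen luminescence quantifies BAZ2B engagement of H3K14Ac peptide; the protein and biotinylated peptide are both at 50 nM final, buffer PBS pH 7.4 with 0.01% Tween-20, all steps at room temperature.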
HP1b binding inh: HP1-beta chromodomain-methylated histone interaction inhibition. AlphaScreen HP1-beta / biotin-H3K9me3 peptide binding. 390,000 tested, 0.56% active. Potency, µM (titrated, usually from 114 µM), usual class: inhibitors; further: nearly all actives have a fitted effect of over 70% in size
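HP1-beta protein (50 nM final) preincubated 30 min at room temperature with biotinylated H3(1-18)K9me3 peptide (50 nM) in PBS pH 7.4, 0.01% Tween-20, then compound added for 30 min. AlphaScreen streptavidin donor/nickel chelate acceptor beads (10 ug/mL final), 30 min dark, luminescence read.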
L3MBTL1 block: blocks human L3MBTL1 | AID 485360 | Potency, µM (doses to about 57.1 µM), actives largely listed as inhibitors | 230,000 tested, 0.66% active | AlphaScreen L3MBTL1–H3K9me1 peptide binding | Q9Y468; further: nearly all actives have a fitted effect of over 60% in size
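Read-out is AlphaScreen signal from streptavidin donor and nickel chelate acceptor beads (10 ug/mL final each) bridging L3MBTL1 (50 nM) and biotinylated K9-monomethylated H3(1-15) peptide (75 nM), after 30 min compound exposure at room temperature.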
JMJD2A Tudor: JMJD2A Tudor domain (human) inhibition | Potency, µM (titrated, usually from 114 µM), most hits filed as inhibitors | AlphaScreen JMJD2A-Tudor / H3K4me3 peptide binding | O75164 | 390,000 tested, 4.4% active | AID 504339; further: nearly all actives have a fitted effect of over 50% in size
Sfp inh: inhibitors of Bacillus subtilis Sfp phosphopantetheinyl transferase. Q9F4F7. Biochemical Sfp PPTase activity, qHTS. Potency, µM, most hits filed as inhibitors. 310,000 tested, 3.5% active. AID 1490;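 further: the enzyme is Sfp with the accession as filed and its product quenches rhodamine fluorescence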
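Fluorescence-quenching assay: 15 nM Sfp-PPTase preincubated 15 min at room temperature with compound, then 5 uM rhodamine-CoA and 12.5 uM BHQ-2-labelled YbbR peptide added. Fluorescence (ex 525/em 598 nm) read at start and after 30 min; difference gives rate.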
G9a block: blocks human histone lysine methyltransferase G9a | Q96KQ7 | G9a H3K9 monomethylation, AlphaScreen, 2 h | Potency, µM (highest dose often 102 µM), hits mostly inhibitors | 350,000 tested, 8.8% active | AID 504332; further: nearly all actives have a fitted effect of over 75% in size
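Enzyme 20 nM + cpd, 15 min RT; add b-H3K9 pep 500 nM / SAM 20 uM; 2 h RT; anti-H3K9me1 Ab 0.5 ug/mL + SA donor / anti-rabbit acceptor beads 20 ug/mL each, 10 min; AlphaScreen read.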
Large screens that a line does not name were inactive. A selection: hits, their analogues and other compounds. The true share with any hit is near 12%. The call rests on the fitted dose curve; in most records, active means well fitted curve in the direction sought with a large enough effect; inconclusive means small, poorly fitted or top-dose-only effect, or another doubt; inactive means no such curve, though single readings can be large; an effect the other way counts as inactive or inconclusive.

N#CCC(=O)NNC(=S)NC(=O)C(c1ccccc1)c1ccccc1	none
CC(c1nc2ccccc2c(=O)[nH]1)N1CCOCC1 (centres undefined)	none
Cc1cccc(C)c1NC(=O)Cn1nnc(S(=O)(=O)c2ccccc2)c1N	none (no result: L3MBTL1 block, Sfp inh)
O=C(OCc1ccc(Br)cc1)c1ccncc1	none (no result: G9a block)
CCc1cccc(-n2c(=O)c3cccnc3n2CC(=O)NCc2ccccc2)c1	none (no result: L3MBTL1 block, Sfp inh)
Cc1ccc(C=C2C(=O)c3ccccc3C2=O)s1	BAZ2B block 16µM, HP1b binding inh inconclusive, JMJD2A Tudor inconclusive, Sfp inh inconclusive, G9a block inconclusive (no result: L3MBTL1 block)
COc1ccc(N2CCN(C(=O)C(=O)c3cn(CC(=O)N4CCCCCC4)c4ccccc34)CC2)cc1	BAZ2B block inconclusive, HP1b binding inh inconclusive, JMJD2A Tudor inconclusive, G9a block 70.8µM (no result: L3MBTL1 block)
COC(=O)CN1C(=S)N(c2ccc(Cl)cc2)C(=O)C1CC(=O)Nc1ccc(Cl)cc1 (centres undefined)	BAZ2B block inconclusive, L3MBTL1 block inconclusive, Sfp inh 79.4µM
COc1ccc(NC(=O)Cn2ccn(Cc3ccccc3)c(=O)c2=O)cc1Cl	BAZ2B block inconclusive (no result: L3MBTL1 block, Sfp inh)
Cc1cccc(N2CCN(C(=O)CSc3ccsc3[N+](=O)[O-])CC2C)c1 (centres undefined)	BAZ2B block 40µM, L3MBTL1 block 32µM, JMJD2A Tudor inconclusive, G9a block inconclusive
COCCNC(=S)N(c1ccccc1)C(C)C	none
Cn1ccnc1SCC(=O)Nc1cccc2ccccc12	none
O=C1OC(c2ccccc2)=C/C1=C\N1CCOCC1	JMJD2A Tudor inconclusive, Sfp inh inconclusive, G9a block 8.9µM
Cc1sc(N)c(C(=O)c2ccccc2Cl)c1C	BAZ2B block 45µM, HP1b binding inh inconclusive, JMJD2A Tudor inconclusive
Cc1cccc(-n2c(C)n[nH]c2=S)c1	BAZ2B block inconclusive, JMJD2A Tudor 10µM, G9a block inconclusive
Oc1ccc(CCNc2c3ccccc3nc3ccccc23)cc1O	BAZ2B block inconclusive, JMJD2A Tudor 28.2µM, Sfp inh inconclusive
CCc1ccc2nc(SCC(=O)N3CC(=O)Nc4ccccc43)c(C#N)cc2c1	HP1b binding inh inconclusive, JMJD2A Tudor 50µM
CCc1nn(CC(=O)NCCc2ccc(SC)cc2)c(=O)c2cc3sccc3n12	none (no result: L3MBTL1 block, Sfp inh)
O=C1CN(C(=O)CNCc2ccc(Cl)cc2)c2ccccc2N1	BAZ2B block 71µM, HP1b binding inh inconclusive, JMJD2A Tudor 10µM, Sfp inh inconclusive, G9a block 25µM
O=C(O)/C=C/C(=O)Nc1ccc2nccnc2c1	G9a block 50µM (no result: L3MBTL1 block)
COc1cccc(NC(=S)Nc2cccc3ccccc23)c1	BAZ2B block inconclusive, G9a block inconclusive (no result: L3MBTL1 block)
O=C(c1cc2c(s1)CCCC2)N1CCN(C(=O)C2CCCO2)CC1 (centres undefined)	G9a block 15.8µM
Cc1cc(NC(=S)Nc2cccc3ccccc23)n[nH]1	G9a block 1.1µM
Cc1ccc(N(C(=O)CCCC(=O)Nc2ccccn2)C(C(=O)NC2CCCC2)c2ccc(O)cc2)cc1C (centres undefined)	G9a block 8.9µM (no result: L3MBTL1 block)
Cn1nc(-c2ccc(Cl)cc2)c2cc(C(=O)NCCCN3CCOCC3)sc21	none
Cc1cccc(N2CCN(C(=O)C3CCN(c4nnc(-n5cccc5)s4)CC3)CC2C)c1 (centres undefined)	BAZ2B block inconclusive, JMJD2A Tudor inconclusive, G9a block 50µM
Cc1cc(NC(=S)Nc2ccccc2)ccc1Br	none
C=CCn1c(C)csc1=Nc1ccc(C(C)=O)cc1	BAZ2B block 44.7µM, G9a block inconclusive
O=C(CSc1nnc(-c2cccc(Br)c2)o1)N1CCNC1=O	none (no result: BAZ2B block, Sfp inh, G9a block)
CC1CCc2[nH]c3ccc(C(=O)N(C)CC(=O)Nc4ccccc4C(F)(F)F)cc3c2C1 (centres undefined)	BAZ2B block 50µM, JMJD2A Tudor 50µM (no result: Sfp inh)
FC(F)(F)c1cc(-c2ccco2)nc(NCc2ccccc2)n1	Sfp inh 20µM, G9a block inconclusive
CCCOC(=S)N/C(=N\S(=O)(=O)c1ccccc1)c1ccccc1	Sfp inh 15.8µM, G9a block 10µM
